Measurements from PubChem BioAssay (Tox21).
Inconclusive results are not listed. Calls of active or inactive are those of the source. The call rests on the fitted dose curve.

experiment: qHTS assay for small molecule agonists of the antioxidant response element (ARE) signaling pathway - cell viability counter screen (AID 743203); details: ARE-bla HepG2 viability, CellTiter-Glo luminescence, 16 h; series mostly up to 73.3 µM; viability change, negative = cytotoxic: at the top concentration; further: nearly all actives have a fitted effect of over 55% in size
Excerpt: National Center for Advancing Translational Sciences [NCATS]
NIH Chemical Genomics Center [NCGC]
U.S. Environmental Protection Agency [EPA]
National Institutes of Environmental Health Sciences [NIEHS]
National Toxicology Program [NTP]
U.S. Food and Drug Administration [FDA]
Oxidative stress has been implicated in the pathogenesis of a variety of diseases ranging from cancer to neurodegeneration. The antioxidant response element (ARE) signaling pathway plays an important role in the amelioration of oxidative stress. The CellSensor ARE-bla HepG2 cell line (Invitrogen) can be used for analyzing the Nrf2/antioxidant response signaling pathway. Nrf2 (NF-E2-related factor 2) and Nrf1 are transcription factors that bind to AREs and activate these genes. The CellSensor ARE-bla Hep G2 cell line contains a beta-lactamase reporter gene under control of the Antioxidant Response Element (ARE) stably integrated into HepG2 cells. The activation of the report gene under culture conditions can be detected by fluorescence intensity. This cell line has been used to screen the Tox21 10K compound library to identify agonists that induce oxidative stress. The cytotoxicity of the Tox21 compound library against the ARE-bla cell line was tested in parallel by measuring the cell viability using CellTiter-Glo assay (Promega, Madison, WI) in the same wells.
Tox21 Assay Protocol Summary:
ARE-bla HepG2 cells were dispensed at 2,000 cells/5 ul/well in 1536-well white wall/solid bottom plates using a Multidrop Combi (ThermoFisher Scientific, Waltham, MA) dispenser. After the assay plates were incubated at 37C/5% CO2 for 5 hrs, 23 nL of compounds dissolved in DMSO, positive controls or DMSO only was transferred to the assay plate by a pintool work station (Kalypsys, San Diego, CA). The plates were incubated at 37C/5% CO2 for 16 hrs, followed by addition of 4 ul/well of CellTiter-Glo reagent into the assay plates using a Flying Reagent Dispenser (Aurora Discovery, San Diego, CA). After 30 min incubation at room temperature, the luminescence intensity in the assay plates was measured using a ViewLux (PerkinElmer, Shelton, CT) plate reader.
On the % scale 0 is the no-effect control and ±100 the full control effect.

Row | SMILES | viability change, negative = cytotoxic
1 | CCCCCCCC1CCCC1=O (stereo not given) | 2.58% (inactive)
2 | C[C@@H]1C[C@H]2[C@@H]3C[C@H](F)C4=CC(=O)C(Cl)=C[C@]4(C)[C@@]3(F)[C@@H](O)C[C@]2(C)[C@@]1(O)C(=O)CO | -1.44% (inactive)
3 | CCCCCCCCN1CCCC1=O | -19% (inactive)
4 | CC(C)C(=O)OC(=O)C(C)C | -0.785% (inactive)
5 | CC(=O)c1cnccn1 | -6.06% [at 94.8 µM] (inactive)
6 | Nc1ccn([C@@H]2O[C@H](CO)[C@@H](O)C2O)c(=O)n1 (stereo not given in full) | -23.4% (inactive)
7 | CNCC(O)c1ccc(O)c(O)c1 (stereo not given) | -9.75% (inactive)
8 | C[N+]12CCC(CC1)C(OC(=O)C(O)(c1ccccc1)c1ccccc1)C2 (stereo not given) | -1.43% (inactive)
9 | CCC1C(=O)OCC1Cc1cncn1C (stereo not given) | 0.0456% (inactive)
10 | Cc1ncc(COP(=O)(O)O)c(C=O)c1O | 10.4% (inactive)
11 | CC(=O)OCC(=O)[C@@]1(O)[C@H](C)C[C@H]2[C@@H]3CCC4=CC(=O)C=C[C@]4(C)[C@@]3(F)[C@@H](O)C[C@@]21C | -3.28% (inactive)
12 | CN(C)CCCCCCN(C)C | -0.892% [at 94.8 µM] (inactive)
13 | Nc1c2c(nc3c1CCC3)CCCC2 | -1.6% (inactive)
14 | CC(C)CCCO | 1.49% (inactive)
15 | Clc1cc(Cl)cc(Cl)c1 | -1.58% (inactive)
16 | CC(=O)N1C[C@H](O)C[C@H]1C(=O)O | 11.5% (inactive)
17 | C1CCC2(CCCCO2)OC1 | -3.95% (inactive)
18 | CC(C)C1CCC(O)CC1 (stereo not given) | -24.9% (inactive)
19 | O=C(O)CC(C(=O)O)S(=O)(=O)O (stereo not given) | 1.72% (inactive)
20 | C=C(C)C(=O)OCCOCCOCCOCCOC(=O)C(=C)C | 7.59% (inactive)

Row | SMILES | viability change, negative = cytotoxic
21 | CCOc1ccc2nc(S(N)(=O)=O)sc2c1 | 13.8% (inactive)
22 | O=C1c2ccccc2C(=O)c2cc(O)ccc21 | 0.787% (inactive)
23 | Cc1coc2ccccc2c1=O | 8.23% (inactive)
24 | C=CCCCCCCCCC(=O)OCC | 4.33% (inactive)
25 | CCCCCCCCCCOc1cc2c(=O)c(C(=O)OCC)c[nH]c2cc1OCC | -3.47% [at 8.36 µM] (inactive)
26 | CC(C)C[C@@H](N)C(=O)O | -6.11% [at 34.3 µM] (inactive)
27 | Cc1nc(C2CCCCC2)c(-c2ccc(S(N)(=O)=O)c(F)c2)o1 | 6.63% (inactive)
28 | CC1=NN(c2cccc(S(=O)(=O)O)c2)C(=O)C1 | -5.57% (inactive)
29 | NO | -0.346% [at 94.8 µM] (inactive)
30 | CCC(C)(CN(C)C)OC(=O)c1ccccc1 (stereo not given) | -6.84% (inactive)
31 | CO/N=C(\C(=O)N[C@@H]1C(=O)N2C(C(=O)O)=C(CSc3nc(=O)c(O)nn3C)CS[C@H]12)c1csc(N)n1 | -0.688% (inactive)
32 | CC(=O)c1ccccc1[N+](=O)[O-] | 3.44% (inactive)
33 | CCOC(=O)COC(=O)c1ccccc1C(=O)OCC | -1.17% (inactive)
34 | CC(C#N)(CCC(=O)O)N=NC(C)(C#N)CCC(=O)O (stereo not given) | 10.3% (inactive)
35 | CC1=NN(c2cc(S(=O)(=O)O)ccc2Cl)C(=O)C1N=Nc1ccccc1 (stereo not given) | 11.2% (inactive)
36 | CCCCCCCCCC[N+](C)(C)[O-] | 6.36% (inactive)
37 | CCNS(=O)(=O)c1ccc(C)cc1 | 7.18% [at 94.8 µM] (inactive)
38 | CCO[Si](OCC)(OCC)c1ccccc1 | 11.3% (inactive)
39 | Cc1c(N)c(=O)n(-c2ccccc2)n1C | -2.07% (inactive)
40 | CC(C)[C@H]1CC[C@@H](C)CC1=O | 11.1% (inactive)
